# Experimental data reported in ChEMBL document CHEMBL2218924, “A broad activity screen in support of a chemogenomic map for kinase signalling research and drug discovery” (Biochem J, 2013).
# Columns and labels:
# [1] = biological target: T1, Rhodopsin kinase GRK7 (Homo sapiens) (UniProt Q8WTQ7); details: at 10 µM
# T1 sequence (whole entry): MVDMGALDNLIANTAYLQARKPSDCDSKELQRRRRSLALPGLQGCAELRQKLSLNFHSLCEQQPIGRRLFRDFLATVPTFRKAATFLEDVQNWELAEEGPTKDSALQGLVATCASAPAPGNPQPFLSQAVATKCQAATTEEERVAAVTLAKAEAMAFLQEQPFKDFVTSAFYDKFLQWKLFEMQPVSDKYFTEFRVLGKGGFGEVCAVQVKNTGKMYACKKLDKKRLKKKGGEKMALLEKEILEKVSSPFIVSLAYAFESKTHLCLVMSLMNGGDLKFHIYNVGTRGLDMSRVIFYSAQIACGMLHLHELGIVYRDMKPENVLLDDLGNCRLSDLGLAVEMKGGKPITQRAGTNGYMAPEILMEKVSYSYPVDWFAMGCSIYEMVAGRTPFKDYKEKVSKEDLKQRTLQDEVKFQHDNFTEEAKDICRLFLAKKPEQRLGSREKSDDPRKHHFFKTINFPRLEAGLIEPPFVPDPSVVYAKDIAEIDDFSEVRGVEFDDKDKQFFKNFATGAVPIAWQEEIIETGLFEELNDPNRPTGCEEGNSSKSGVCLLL
# [2] = biological target: Glycogen synthase kinase-3 alpha (Homo sapiens) (UniProt P49840); details: at 1 µM
# Chain of Glycogen synthase kinase-3 alpha (Homo sapiens) (P49840 2-483 limits assumed): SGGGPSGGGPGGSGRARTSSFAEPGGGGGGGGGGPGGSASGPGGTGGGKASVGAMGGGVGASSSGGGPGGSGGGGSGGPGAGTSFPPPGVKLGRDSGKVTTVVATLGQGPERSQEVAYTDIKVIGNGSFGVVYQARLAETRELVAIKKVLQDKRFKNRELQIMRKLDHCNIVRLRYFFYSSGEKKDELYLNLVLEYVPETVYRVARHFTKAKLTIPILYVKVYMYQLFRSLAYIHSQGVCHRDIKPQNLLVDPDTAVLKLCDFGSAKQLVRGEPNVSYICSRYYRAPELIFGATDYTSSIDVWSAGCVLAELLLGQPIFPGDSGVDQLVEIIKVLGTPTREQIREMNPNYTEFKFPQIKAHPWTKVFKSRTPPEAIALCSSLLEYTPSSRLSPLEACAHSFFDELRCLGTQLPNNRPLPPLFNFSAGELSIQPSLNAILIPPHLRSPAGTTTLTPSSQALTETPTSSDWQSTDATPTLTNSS
# [3] = biological target: Glycogen synthase kinase-3 alpha (Homo sapiens) (UniProt P49840); details: at 10 µM
# [4] = biological target: Glycogen synthase kinase-3 beta (Homo sapiens) (UniProt P49841); details: at 1 µM
# Chain of Glycogen synthase kinase-3 beta (Homo sapiens) (P49841 whole entry, looked up): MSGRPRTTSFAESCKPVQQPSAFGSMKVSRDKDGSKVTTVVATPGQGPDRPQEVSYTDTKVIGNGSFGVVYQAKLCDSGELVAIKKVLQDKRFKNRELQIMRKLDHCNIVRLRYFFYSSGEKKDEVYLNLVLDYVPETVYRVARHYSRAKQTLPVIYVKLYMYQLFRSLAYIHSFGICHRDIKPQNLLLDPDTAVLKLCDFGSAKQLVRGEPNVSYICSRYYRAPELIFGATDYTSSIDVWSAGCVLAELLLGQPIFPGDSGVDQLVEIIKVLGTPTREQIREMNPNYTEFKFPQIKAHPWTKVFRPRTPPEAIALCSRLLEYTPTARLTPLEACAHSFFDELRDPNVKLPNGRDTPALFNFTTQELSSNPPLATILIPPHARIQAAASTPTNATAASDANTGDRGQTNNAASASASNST
# [5] = biological target: Glycogen synthase kinase-3 beta (Homo sapiens) (UniProt P49841); details: at 10 µM
# [6] = biological target: Homeodomain-interacting protein kinase 1 (Homo sapiens) (UniProt Q86Z02); details: at 1 µM
# Chain of Homeodomain-interacting protein kinase 1 (Homo sapiens) (Q86Z02 whole entry, looked up): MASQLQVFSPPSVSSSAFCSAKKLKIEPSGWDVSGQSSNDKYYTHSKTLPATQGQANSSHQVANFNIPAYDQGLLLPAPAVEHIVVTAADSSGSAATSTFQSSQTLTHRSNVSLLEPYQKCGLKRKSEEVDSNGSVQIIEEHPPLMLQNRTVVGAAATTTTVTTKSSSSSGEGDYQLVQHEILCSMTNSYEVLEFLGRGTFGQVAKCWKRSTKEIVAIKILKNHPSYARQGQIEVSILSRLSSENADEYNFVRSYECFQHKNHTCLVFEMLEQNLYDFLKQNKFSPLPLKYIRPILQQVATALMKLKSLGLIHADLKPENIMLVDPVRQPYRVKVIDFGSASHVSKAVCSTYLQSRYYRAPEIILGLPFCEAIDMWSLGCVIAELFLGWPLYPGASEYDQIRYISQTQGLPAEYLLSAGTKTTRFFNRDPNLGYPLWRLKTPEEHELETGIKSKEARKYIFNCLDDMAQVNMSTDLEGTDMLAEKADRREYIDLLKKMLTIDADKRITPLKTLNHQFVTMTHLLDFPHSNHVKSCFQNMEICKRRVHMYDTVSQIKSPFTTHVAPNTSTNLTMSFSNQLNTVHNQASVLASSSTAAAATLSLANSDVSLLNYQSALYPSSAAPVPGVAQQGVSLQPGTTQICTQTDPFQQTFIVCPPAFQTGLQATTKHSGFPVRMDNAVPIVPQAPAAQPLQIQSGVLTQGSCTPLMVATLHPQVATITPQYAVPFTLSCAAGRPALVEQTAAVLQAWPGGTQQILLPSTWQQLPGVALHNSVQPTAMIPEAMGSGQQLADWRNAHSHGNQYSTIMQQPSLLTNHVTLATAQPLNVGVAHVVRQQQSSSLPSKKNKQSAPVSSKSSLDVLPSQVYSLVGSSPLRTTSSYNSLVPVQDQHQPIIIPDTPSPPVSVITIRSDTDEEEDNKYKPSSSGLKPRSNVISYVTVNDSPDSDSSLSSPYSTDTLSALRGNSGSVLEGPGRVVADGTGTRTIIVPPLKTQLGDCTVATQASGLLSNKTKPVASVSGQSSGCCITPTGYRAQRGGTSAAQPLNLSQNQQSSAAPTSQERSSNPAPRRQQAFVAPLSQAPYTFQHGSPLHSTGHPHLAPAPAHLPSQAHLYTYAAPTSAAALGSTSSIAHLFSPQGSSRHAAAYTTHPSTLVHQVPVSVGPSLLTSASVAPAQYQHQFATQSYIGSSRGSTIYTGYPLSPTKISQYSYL
# [7] = biological target: Homeodomain-interacting protein kinase 1 (Homo sapiens) (UniProt Q86Z02); details: at 10 µM
# [8] = biological target: Homeodomain-interacting protein kinase 2 (Homo sapiens) (UniProt Q9H2X6); details: at 1 µM
# Chain of Homeodomain-interacting protein kinase 2 (Homo sapiens) (Q9H2X6 whole entry, looked up): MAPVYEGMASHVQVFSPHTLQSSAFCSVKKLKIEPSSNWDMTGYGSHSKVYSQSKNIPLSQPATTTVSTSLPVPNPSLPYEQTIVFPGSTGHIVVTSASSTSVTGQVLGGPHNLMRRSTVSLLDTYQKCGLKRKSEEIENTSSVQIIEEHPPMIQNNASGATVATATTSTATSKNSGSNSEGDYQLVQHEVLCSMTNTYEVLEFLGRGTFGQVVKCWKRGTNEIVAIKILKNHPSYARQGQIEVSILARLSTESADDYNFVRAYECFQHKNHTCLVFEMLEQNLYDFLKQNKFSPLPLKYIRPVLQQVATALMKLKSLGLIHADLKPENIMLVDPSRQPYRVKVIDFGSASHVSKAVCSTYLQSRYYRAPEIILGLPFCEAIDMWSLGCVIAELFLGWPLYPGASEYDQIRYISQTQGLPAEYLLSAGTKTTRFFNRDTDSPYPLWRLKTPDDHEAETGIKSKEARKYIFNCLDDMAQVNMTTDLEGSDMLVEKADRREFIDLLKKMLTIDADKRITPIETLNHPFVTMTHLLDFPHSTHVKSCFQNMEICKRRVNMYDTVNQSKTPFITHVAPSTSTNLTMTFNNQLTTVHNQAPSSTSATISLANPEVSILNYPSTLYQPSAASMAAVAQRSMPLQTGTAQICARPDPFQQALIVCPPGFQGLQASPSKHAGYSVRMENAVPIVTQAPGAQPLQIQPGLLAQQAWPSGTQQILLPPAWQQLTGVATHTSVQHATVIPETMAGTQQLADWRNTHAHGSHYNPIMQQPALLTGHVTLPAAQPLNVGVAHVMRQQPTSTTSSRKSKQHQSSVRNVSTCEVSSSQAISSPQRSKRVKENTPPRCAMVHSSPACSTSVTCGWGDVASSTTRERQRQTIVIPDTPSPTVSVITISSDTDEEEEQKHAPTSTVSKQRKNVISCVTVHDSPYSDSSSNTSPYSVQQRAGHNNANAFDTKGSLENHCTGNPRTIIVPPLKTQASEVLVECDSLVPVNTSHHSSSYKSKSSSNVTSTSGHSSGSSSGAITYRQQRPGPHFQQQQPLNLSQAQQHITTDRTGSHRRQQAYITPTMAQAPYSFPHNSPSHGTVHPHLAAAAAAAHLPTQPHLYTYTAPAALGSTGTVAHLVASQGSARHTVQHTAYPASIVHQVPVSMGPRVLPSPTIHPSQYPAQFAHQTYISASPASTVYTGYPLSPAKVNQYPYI
# [9] = biological target: Homeodomain-interacting protein kinase 2 (Homo sapiens) (UniProt Q9H2X6); details: at 10 µM
# [10] = biological target: Homeodomain-interacting protein kinase 3 (Homo sapiens) (UniProt Q9H422); details: at 1 µM
# Chain of Homeodomain-interacting protein kinase 3 (Homo sapiens) (Q9H422 whole entry, looked up): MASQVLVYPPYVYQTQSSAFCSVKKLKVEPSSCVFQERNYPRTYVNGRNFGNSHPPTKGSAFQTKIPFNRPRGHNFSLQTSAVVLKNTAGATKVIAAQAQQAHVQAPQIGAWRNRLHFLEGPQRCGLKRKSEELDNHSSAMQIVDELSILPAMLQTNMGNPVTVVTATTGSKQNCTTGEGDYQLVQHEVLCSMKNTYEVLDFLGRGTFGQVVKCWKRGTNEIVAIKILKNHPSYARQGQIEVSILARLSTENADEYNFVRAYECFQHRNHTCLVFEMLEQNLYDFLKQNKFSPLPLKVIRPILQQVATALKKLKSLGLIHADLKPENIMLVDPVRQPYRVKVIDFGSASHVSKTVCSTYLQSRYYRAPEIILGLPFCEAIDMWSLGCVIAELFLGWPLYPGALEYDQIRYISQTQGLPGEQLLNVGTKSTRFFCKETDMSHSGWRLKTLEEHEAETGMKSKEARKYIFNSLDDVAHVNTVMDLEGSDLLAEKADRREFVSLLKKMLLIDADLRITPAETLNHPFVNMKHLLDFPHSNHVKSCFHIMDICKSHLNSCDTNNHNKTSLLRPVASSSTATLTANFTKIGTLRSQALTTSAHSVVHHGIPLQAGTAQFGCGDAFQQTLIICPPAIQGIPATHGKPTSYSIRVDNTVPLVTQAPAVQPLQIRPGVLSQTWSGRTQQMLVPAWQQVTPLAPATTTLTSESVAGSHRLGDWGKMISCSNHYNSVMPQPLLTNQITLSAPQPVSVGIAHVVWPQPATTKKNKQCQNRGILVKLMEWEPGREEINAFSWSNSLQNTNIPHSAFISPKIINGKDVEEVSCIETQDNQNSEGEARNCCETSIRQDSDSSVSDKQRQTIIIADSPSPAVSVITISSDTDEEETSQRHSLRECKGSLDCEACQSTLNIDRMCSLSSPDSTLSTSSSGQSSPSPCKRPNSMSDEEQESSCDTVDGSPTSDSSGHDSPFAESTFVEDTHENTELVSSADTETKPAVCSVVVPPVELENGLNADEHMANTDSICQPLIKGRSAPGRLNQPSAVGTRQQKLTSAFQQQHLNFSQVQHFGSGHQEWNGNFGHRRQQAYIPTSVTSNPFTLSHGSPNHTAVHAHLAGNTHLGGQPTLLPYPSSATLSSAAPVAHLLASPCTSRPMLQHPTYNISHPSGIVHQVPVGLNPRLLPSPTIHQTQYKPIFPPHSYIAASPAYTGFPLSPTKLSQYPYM
Structure (SMILES),residual activity [1] [%],residual activity [2] [%],residual activity [3] [%],residual activity [4] [%],residual activity [5] [%],residual activity [6] [%],residual activity [7] [%],residual activity [8] [%],residual activity [9] [%],residual activity [10] [%]
O=C1NC(=O)/C(=C/c2ccc3c(c2)OC(F)(F)O3)S1,93,100,92,93,90,99,98,104,76,89
Nc1n[nH]c2nnc(-c3c(-c4ccccc4)nn4ccccc34)cc12,81,77,30,89,49,105,95,103,95,97
c1ccc2c(-c3ccncc3)c[nH]c2c1,79,,135,94,88,95,98,100,85,95
CC(=O)O/N=C1\C(=C2\C(=O)Nc3cc(Br)ccc32)Nc2ccccc21,87,4,0,14,2,95,85,84,43,93
N#Cc1cnc2cnc(NCc3cccnc3)cc2c1Nc1ccc(F)c(Cl)c1,94,46,39,62,42,,,94,84,
O=C(Nc1cccc(Nc2nccc(Nc3cccc(C(F)(F)F)c3)n2)c1)C1CC1,88,94,67,79,104,96,102,93,89,103
CC(=O)c1ccc(N2CCOCC2)cc1O,90,,,101,109,97,104,100,94,95
O=Nc1c(-c2c(O)[nH]c3ccccc23)[nH]c2ccccc12,18,5,1,10,1,90,73,48,8,88
O=C1Nc2ccccc2/C1=C1/Nc2ccccc2/C1=N\OCCC(O)CO (configuration not stated),33,4,0,6,6,77,50,40,7,70
N#C/C(=C(\N)Sc1ccc(N)cc1)c1ccccc1C(F)(F)F,91,89,87,99,96,109,101,99,92,93
Cc1cccc(-c2[nH]c(C(C)(C)C)nc2-c2ccc3c(c2)OCO3)n1,97,,,104,93,93,102,97,96,
CO[C@H]1C[C@@H]2CC[C@@H](C)[C@@](O)(O2)C(=O)C(=O)N2CCCC[C@H]2C(=O)O[C@H]([C@H](C)C[C@@H]2CC[C@@H](O)[C@H](OC)C2)CC(=O)[C@H](C)/C=C(\C)[C@@H](O)[C@@H](OC)C(=O)[C@H](C)C[C@H](C)/C=C/C=C/C=C/1C,86,117,193,96,,91,101,103,99,91
Cc1cncc2cccc(S(=O)(=O)N3CCCN(C(=O)CN)C[C@H]3C)c12,28,,,,,94,,,,
